PubChem BioAssay (Tox21)
Several values for one entry are separate records, joined by “and”; a condition that tells them apart may be missing. Equal values may be shown once. Records with an inconclusive call do not appear. More than one record can exist for a structure, and the calls need not agree. Activity calls are given as the source filed them. Unless noted, calls follow the shape of the dose curve; as a rule, active = well fitted curve in the direction sought with a large enough effect in the repeat runs; inconclusive = weak or mixed curves; inactive = no such curve, though single readings can be large; an effect the other way counts as inactive or inconclusive.

What was measured:
[1] = qHTS assay to identify small molecule agonists of the estrogen receptor alpha (ER-alpha) signaling pathway in the presence of an antagonist - cell viability counter screen (AID 1259386);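 also: cells exposed to compounds for 22 h at 37 °C before the viability read; nearly all actives have a fitted effect of over 30% in size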; also: potency is read from the fitted curve at half-maximal effect
Summary of the method: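 Using estrogen-depleted VM7Luc4E2 cells, the 15-concentration compound series was applied together with 10.0nM ICI-182,780 and incubated 22hr at 37C/5% CO2. Cell viability was then scored by CellTiter-Fluor.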

[2] = target: Progesterone receptor (Homo sapiens) (UniProt P06401); test: qHTS assay to identify small molecule agonists of the progesterone receptor (PR) signaling pathway (AID 1346784; calls by dose curve; also: nearly all actives have a fitted effect of over 30% in size; also: potency is read from the fitted curve at half-maximal effect)
Sequence of Progesterone receptor (Homo sapiens) (P06401 whole entry, looked up): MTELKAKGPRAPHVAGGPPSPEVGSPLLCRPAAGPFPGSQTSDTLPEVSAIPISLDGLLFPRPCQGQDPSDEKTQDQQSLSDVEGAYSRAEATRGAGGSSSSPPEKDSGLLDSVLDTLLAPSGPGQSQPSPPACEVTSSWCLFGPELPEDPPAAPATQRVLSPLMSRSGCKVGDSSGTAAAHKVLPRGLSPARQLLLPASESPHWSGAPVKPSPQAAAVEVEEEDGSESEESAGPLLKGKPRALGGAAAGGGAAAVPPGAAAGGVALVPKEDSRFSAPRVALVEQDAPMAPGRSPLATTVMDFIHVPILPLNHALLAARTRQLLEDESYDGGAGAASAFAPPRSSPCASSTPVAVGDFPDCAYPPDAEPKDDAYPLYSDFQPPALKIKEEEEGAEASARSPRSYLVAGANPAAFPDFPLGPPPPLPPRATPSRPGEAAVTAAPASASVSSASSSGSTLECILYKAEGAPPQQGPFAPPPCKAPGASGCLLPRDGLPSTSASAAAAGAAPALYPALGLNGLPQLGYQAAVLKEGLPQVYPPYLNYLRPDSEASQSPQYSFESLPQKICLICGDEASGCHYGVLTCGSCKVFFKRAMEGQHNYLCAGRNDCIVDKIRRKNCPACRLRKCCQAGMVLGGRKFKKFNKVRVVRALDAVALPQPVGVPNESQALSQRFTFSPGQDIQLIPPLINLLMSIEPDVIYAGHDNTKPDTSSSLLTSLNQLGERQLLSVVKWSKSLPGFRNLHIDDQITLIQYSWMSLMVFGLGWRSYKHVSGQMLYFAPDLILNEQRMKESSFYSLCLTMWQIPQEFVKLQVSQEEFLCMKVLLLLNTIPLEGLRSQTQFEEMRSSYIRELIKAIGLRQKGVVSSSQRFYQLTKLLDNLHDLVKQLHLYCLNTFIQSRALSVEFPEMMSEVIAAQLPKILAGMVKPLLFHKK
Summary of the method: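 Seed PR-UAS-bla HEK 293T cells (2% charcoal-stripped FBS), incubate 6 hr at 37C; add compounds in DMSO, 16 hr at 37C; add LiveBLAzer B/G substrate, 2 hr RT; read fluorescence intensity.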

[3] = qHTS assay to identify small molecule antagonists of the progesterone receptor (PR) signaling pathway - cell viability counter screen (AID 1346798); also: nearly all actives have a fitted effect of over 50% in size; also: potency is read from the fitted curve at half-maximal effect
Summary of the method: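 Measures cytotoxicity in parallel with the PR antagonist reporter read: HEK293T PR-UAS-bla cells get compound and R5020 for 16 hr, and remaining viable cells are quantified by CellTiter-Glo luminescence.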

[4] = qHTS assay to identify small molecule agonists of the progesterone receptor (PR) signaling pathway - cell viability counter screen (AID 1346799; calls by dose curve; also: nearly all actives have a fitted effect of over 45% in size; also: potency is read from the fitted curve at half-maximal effect)
Summary of the method: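 Using the same plates as the PR reporter screen, HEK293T PR-UAS-bla cells received compounds for 16 hr at 37C and were then lysed with CellTiter-Glo; luminescence was read 30 min later at room temperature.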

[5] = qHTS assay to identify small molecule antagonists of the TGF-beta/Smad signaling pathway - cell viability counter screen (AID 1346824); also: nearly all actives have a fitted effect of over 50% in size
Summary of the method: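 SBE-bla HEK 293T cells, incubated overnight, then compound plus 0.25 ng/mL TGF-beta1 (stock added) for 5 hr at 37 C. Viability was read in the same wells by CellTiter-Glo luminescence after 30 min at room temperature.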

[6] = qHTS assay to identify small molecule agonists of the TGF-beta/Smad signaling pathway - cell viability counter screen (AID 1346829); also: top concentration of the series differs between compounds; nearly all actives have a fitted effect of over 45% in size
Summary of the method: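 HEK 293T SBE-bla line, 5 hr compound exposure at 37 C, multiplexed CellTiter-Glo viability read by luminescence.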

[7] = qHTS assay to identify small molecule agonists of the TGF-beta/Smad signaling pathway (AID 1346859; active = well fitted activation curve with a large enough effect in the signal ratio in the repeat runs, not every such curve was filed as active; the % refers to the signal ratio; also: series mostly up to about 77 µM)
Summary of the method: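 Beta-lactamase reporter activity downstream of Smad binding elements was measured in stably transfected HEK 293T cells; compounds were incubated for 5 hr, substrate for 2 hr at room temperature.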

[8] = target: Thyrotropin-releasing hormone receptor (Homo sapiens) (UniProt P34981); test: qHTS assay to identify small molecule antagonists of the thyrotropin-releasing hormone receptor (TRHR) signaling pathway (AID 1346877; active = well fitted inhibition curve with a large enough effect in the repeat runs, not every such curve was filed as active; also: series mostly up to about 51 µM)
Sequence of Thyrotropin-releasing hormone receptor (Homo sapiens) (P34981 whole entry, looked up): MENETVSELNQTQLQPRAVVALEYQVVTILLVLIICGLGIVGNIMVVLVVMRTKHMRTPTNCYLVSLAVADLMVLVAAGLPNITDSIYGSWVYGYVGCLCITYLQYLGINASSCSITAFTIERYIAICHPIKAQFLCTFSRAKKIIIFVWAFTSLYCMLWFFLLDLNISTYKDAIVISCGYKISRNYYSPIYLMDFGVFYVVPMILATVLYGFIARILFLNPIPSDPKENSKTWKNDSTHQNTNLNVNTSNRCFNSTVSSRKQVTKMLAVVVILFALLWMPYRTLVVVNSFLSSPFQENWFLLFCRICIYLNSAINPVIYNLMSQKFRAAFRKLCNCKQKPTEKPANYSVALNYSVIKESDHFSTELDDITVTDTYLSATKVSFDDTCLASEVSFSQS
Summary of the method: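 Calcium signal in dye-loaded TRHR/HEK293 cells; compounds added 5 min before TRH (1 nM final); fluorescence monitored 3 min at 1 s steps.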

[9] = target: Thyrotropin-releasing hormone receptor (Homo sapiens) (UniProt P34981); test: qHTS assay to identify small molecule agonists of the thyrotropin-releasing hormone receptor (TRHR) signaling pathway (AID 1346891; calls by dose curve;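 also: HEK293 cells expressing TRHR with calcium dye readout; series mostly up to about 58 µM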)
Summary of the method: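 Overnight-plated (18 h, 37 °C, 5% CO2) TRHR-Hek293 cells; 2 h calcium dye at 37 °C; compound in DMSO; 3-min kinetic fluorescence read.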

[10] = Human pregnane X receptor (PXR) small molecule agonists, qHTS cell viability counter screen (AID 1346977); also: nearly all actives have a fitted effect of over 50% in size; also: potency is read from the fitted curve at half-maximal effect
Summary of the method: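 After a 5hr pre-incubation, PXR-Luc HepG2 cells received compounds plus positive control in DMSO and were kept 24hr at 37C. Cell viability was quantified by fluorescence from CellTiter-Fluor added for the final hour.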

[11] = Caspase-3/7 induction in HepG2 cells by small molecules, qHTS assay (AID 1346978); also: nearly all actives have a fitted effect of over 15% in size
Summary of the method: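 Wild-type HepG2 cells, 2,000/well, settled 5 hr at 37 C and 5% CO2, then compound-treated for 17 hr; caspase-3/7 activity read by luminescent Caspase-Glo 3/7 after 30 min at room temperature.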

[12] = Caspase-3/7 induction in CHO-K1 cells by small molecules, qHTS assay (AID 1346980); also: nearly all actives have a fitted effect of over 15% in size
Summary of the method: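 Wild-type CHO-K1 cells exposed to compounds for 17hr at 37 C, 5% CO2. Caspase-3/7 activity then measured by Caspase-Glo 3/7 luminescence after 30min at room temperature.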

[13] = Caspase-3/7 induction in HepG2 cells by small molecules, qHTS cell viability counter screen (AID 1346981); also: nearly all actives have a fitted effect of over 30% in size; also: potency is read from the fitted curve at half-maximal effect
Summary of the method: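 After a 5-hr attachment period at 37 C and 5% CO2, wild-type HepG2 cells received compounds in DMSO. Sixteen hours later CellTiter-Fluor was dispensed and the fluorescent signal quantified after a further hour.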

[14] = target: Nuclear receptor subfamily 1 group I member 2 (Homo sapiens) (UniProt O75469); test: Human pregnane X receptor (PXR) small molecule agonists, qHTS assay (AID 1346982); also: nearly all actives have a fitted effect of over 35% in size; also: potency is read from the fitted curve at half-maximal effect
Sequence of Nuclear receptor subfamily 1 group I member 2 (Homo sapiens) (O75469 whole entry, looked up): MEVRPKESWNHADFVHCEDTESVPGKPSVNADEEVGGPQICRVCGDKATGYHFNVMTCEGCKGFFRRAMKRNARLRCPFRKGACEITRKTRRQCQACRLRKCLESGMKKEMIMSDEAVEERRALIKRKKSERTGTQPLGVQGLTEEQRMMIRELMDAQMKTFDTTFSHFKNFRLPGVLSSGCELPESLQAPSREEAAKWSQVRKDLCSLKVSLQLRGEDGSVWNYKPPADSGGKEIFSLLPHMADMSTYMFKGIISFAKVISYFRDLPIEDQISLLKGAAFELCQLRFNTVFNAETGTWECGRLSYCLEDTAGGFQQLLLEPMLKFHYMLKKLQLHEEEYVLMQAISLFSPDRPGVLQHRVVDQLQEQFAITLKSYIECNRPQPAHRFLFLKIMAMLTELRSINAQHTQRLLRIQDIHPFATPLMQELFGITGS
Summary of the method: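 Tox21 qHTS; PXR-Luc HepG2; compounds pinned from DMSO; 24 hr, 37 C; ONE-Glo luciferase detection, 30 min room temperature.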

[15] = target: Progesterone receptor (Homo sapiens) (UniProt P06401); test: qHTS assay to identify small molecule antagonists of the progesterone receptor (PR) signaling pathway (AID 1346795; active = well fitted inhibition curve with a large enough effect in the signal ratio in the repeat runs, not every such curve was filed as active; the % refers to the signal ratio; also: potency is read from the fitted curve at half-maximal effect)
Summary of the method: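 Screening used a GripTite HEK293T line with PR-responsive UAS-beta-lactamase. Cells were challenged with compound in the presence of 1 nM R5020 final for 16 hr at 37C; B/G FRET substrate, 2 hr room temperature, fluorescence.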

[16] = Caspase-3/7 induction in CHO-K1 cells by small molecules, qHTS cell viability counter screen (AID 1346979); also: nearly all actives have a fitted effect of over 35% in size; also: potency is read from the fitted curve at half-maximal effect
Summary of the method: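 Multiplexed with Caspase-Glo 3/7 in CHO-K1 cells, this counter screen added CellTiter-Fluor after 16hr of compound exposure and recorded fluorescence 1hr later.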

[17] = target: Cytochrome P450 2D6 (Homo sapiens) (UniProt P10635); test: Cytochrome P450 Family 2 Subfamily D Member 6 (CYP2D6) small molecule antagonists: luciferase reporter qHTS assay (AID 1671196); also: nearly all actives have a fitted effect of over 50% in size; also: potency is read from the fitted curve at half-maximal effect
Sequence of Cytochrome P450 2D6 (Homo sapiens) (P10635 whole entry, looked up): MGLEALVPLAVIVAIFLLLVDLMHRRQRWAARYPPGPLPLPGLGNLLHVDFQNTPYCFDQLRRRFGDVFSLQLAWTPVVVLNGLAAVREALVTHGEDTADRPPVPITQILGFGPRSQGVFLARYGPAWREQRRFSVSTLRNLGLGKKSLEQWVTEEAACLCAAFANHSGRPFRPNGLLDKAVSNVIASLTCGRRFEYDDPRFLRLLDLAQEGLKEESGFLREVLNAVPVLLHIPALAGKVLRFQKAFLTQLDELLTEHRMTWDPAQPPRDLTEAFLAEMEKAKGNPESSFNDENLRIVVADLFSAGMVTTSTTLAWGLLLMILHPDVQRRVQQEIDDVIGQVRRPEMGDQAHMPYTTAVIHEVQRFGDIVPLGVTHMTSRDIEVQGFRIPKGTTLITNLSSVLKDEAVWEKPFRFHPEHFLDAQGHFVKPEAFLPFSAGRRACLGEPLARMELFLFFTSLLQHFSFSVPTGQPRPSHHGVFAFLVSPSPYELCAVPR
Summary of the method: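 Room-temperature luminescent CYP2D6 activity assay: compound preincubated 10 min with enzyme–substrate mix, NADPH-initiated reaction 1 h, detection reagent 20 min before reading.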

[18] = target: Nuclear receptor subfamily 1 group I member 2 (Homo sapiens) (UniProt O75469); test: CYP3A4 induction through human pregnane X receptor (PXR) by small molecules, qHTS assay (AID 1346984); also: nearly all actives have a fitted effect of over 40% in size
Summary of the method: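 Cells (DPX-2; HepG2 with PXR element plus CYP3A4-promoter luciferase) settled 5hr, then were treated 24hr at 37C. A 3hr, 3uM-final Luciferin-IPA step preceded luminescence measurement with One-Glo.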

[19] = target: Nuclear receptor subfamily 1 group I member 2 (Homo sapiens) (UniProt O75469); test: Human pregnane X receptor (PXR) activation by small molecules, qHTS assay (AID 1346985); also: nearly all actives have a fitted effect of over 40% in size
Summary of the method: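 DPX-2 cells (HepG2 co-transfected with a PXR response element and a CYP3A4-promoter luciferase construct) were seeded at 2,000 per well, rested 5 hr at 37C, then exposed to DMSO-dissolved compounds for 24 hr. Activation was read as luciferase luminescence.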

Measured: Potency

CCCNCCC
not listed: [15] | [16] | [17] | [18] | [19]
inactive: all other assays above

OC12N=C(c3ccccc3)SC1Cc1cc(Cl)ccc12 (stereo unspecified)
inactive: [1] | [2] | [5] | [6] | [7] | [11] | [12]
active: [15] 43.3 µM | [14] 10.9 µM

CN1CCC[C@@H]1CCO[C@](C)(c1ccccc1)c1ccc(Cl)cc1
active: [3] 21.1 µM | [4] 8.41 µM | [10] 21.1 µM | [16] 26.6 µM
inactive: [1] | [2] | [5] | [6] | [7] | [8] | [12]

COCCOc1cc2cc(C(=O)NC3CCN(C(C)C)CC3)n(CC(=O)Nc3ccc(Cl)cn3)c2cn1
active: [10] 53.9 µM
not listed: [3] | [4] | [9] | [18] | [19]
inactive: all other assays above

S=c1nccc[nH]1
active: [17] 31.8 µM
not listed: [9] | [15] | [16] | [18] | [19]
inactive: all other assays above

CC(C)=CCNc1ncnc2c1ncn2[C@@H]1O[C@H](CO)[C@@H](O)[C@H]1O
active: [10] 13.3 µM | [16] 11.9 µM | [14] 9.44 µM
inactive: [1] | [2] | [15] | [7] | [8] | [9] | [12]

Cc1c(N)cccc1C(F)(F)F
not listed: [3] | [4] | [10] | [18] | [19]
inactive: all other assays above

O=C1NC(=O)[C@@H]2CC=CC[C@H]12
active: [3] 15.4 µM | [4] 8.63 µM
not listed: [14] | [15] | [17] | [18] | [19]
inactive: all other assays above

Cc1c2ccccc2c(C)c2c1ccc1ccccc12
inactive: [1] | [2] | [5] | [8] | [9] | [11] | [12] | [17]
inactive and 61.1 µM (active): [13]
active: [3] 27 µM and 30.6 µM | [10] 61.1 µM | [14] 30.3 µM and 17.2 µM

CC(=O)Oc1cc2c(s1)CCN(C(C(=O)C1CC1)c1ccccc1F)C2 (stereo unspecified)
active: [14] 26.6 µM | [17] 8.71 µM
not listed: [15] | [16] | [18] | [19]
inactive: all other assays above

O=S(=O)(O)c1ccc(N=Nc2c(O)ccc3ccccc23)cc1
active: [1] 27.3 µM | [3] 8.63 µM | [4] 7.7 µM | [10] 27.3 µM | [16] 30.6 µM | [13] 30.6 µM | [17] 35.6 µM
not listed: [14] | [15] | [18] | [19]
inactive: all other assays above

CCN(CCN)c1cccc(C)c1
active: [14] 61.7 µM and 61.1 µM | [17] 2.54 µM and 10 µM
not listed: [3] | [5] | [9] | [18] | [19]
inactive: all other assays above

Cl[Si](Cl)(c1ccccc1)c1ccccc1
not listed: [13] | [14] | [15] | [17] | [18] | [19]
inactive: all other assays above

O=c1[nH]c2ccccc2n1CCCN1CCN(C(c2ccccc2)c2ccccc2)CC1
active: [15] 29.8 µM | [10] 33.5 µM | [14] 4.22 µM | [17] 0.692 µM
inactive: [1] | [2] | [5] | [6] | [12]

CCCCCCCCCCC[C@@H](C[C@@H]1OC(=O)[C@H]1CCCCCC)OC(=O)[C@H](CC(C)C)NC=O
not listed: [4] | [9] | [15] | [16] | [17]
inactive: all other assays above

O=[N+]([O-])c1ccc(F)c(Cl)c1
active: [2] 1.09 µM
not listed: [3] | [4] | [10] | [18] | [19]
inactive: all other assays above
